FXIIa mix inh = blocks human factor XIIa in pooled compound mixtures | P00748 | purified FXIIa, fluorogenic substrate | inhibition, % at 5 µM | 62,000 tested, 0.2% active
Target sequence (P00748 20-372 limits assumed): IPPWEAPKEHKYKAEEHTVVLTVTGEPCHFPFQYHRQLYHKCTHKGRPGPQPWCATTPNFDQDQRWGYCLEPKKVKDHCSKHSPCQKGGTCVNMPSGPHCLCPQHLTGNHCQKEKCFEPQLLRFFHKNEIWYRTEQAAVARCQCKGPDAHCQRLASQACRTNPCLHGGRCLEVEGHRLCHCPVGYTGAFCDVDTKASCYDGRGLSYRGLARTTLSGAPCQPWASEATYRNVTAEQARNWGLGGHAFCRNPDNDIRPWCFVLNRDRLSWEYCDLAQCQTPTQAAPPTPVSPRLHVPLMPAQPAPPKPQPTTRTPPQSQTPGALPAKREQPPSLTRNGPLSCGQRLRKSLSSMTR
Target sequence (P00748 373-615 limits assumed): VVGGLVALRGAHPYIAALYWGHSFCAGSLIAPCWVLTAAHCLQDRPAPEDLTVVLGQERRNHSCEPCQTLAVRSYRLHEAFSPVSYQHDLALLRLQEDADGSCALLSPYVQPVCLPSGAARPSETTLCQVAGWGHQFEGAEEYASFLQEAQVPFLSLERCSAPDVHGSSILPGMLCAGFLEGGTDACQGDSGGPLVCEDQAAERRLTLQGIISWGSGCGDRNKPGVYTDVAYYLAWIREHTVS
M1 antagonist = blocks the rat M1 muscarinic receptor response to acetylcholine; CHO-M1 cells, Fluo-4 calcium, ACh EC80 antagonist mode; stronger effect = lower value; B-score at 10 µM; 64,000 tested, 3.4% active;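 active = calcium fluorescence response, raw or row-and-column corrected B-score, differing from the plate sample mean either way at a set confidence level, mostly lower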
FXIa mix inh = inhibitors of human coagulation factor XIa, pooled mixtures; inhibition, % at 5 µM; 62,000 tested, 0.19% active; P03951; purified FXIa, fluorogenic substrate; AID 680;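 also: each value is inhibition by a whole ten-compound pool holding the compound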
HER2 expr 66K = inhibitors of human Her2 kinase expression | P04626 | SKBR-3 HER2 protein level, AlphaScreen, 18-24 h; stronger effect = lower value | HER2 level % of control, % at 10 µM | 65,000 tested, 0.69% active | AID 645;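 active = HER2 level under 5% of the carrier-only control; inconclusive = no clear call, values can overlap the other calls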;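 also: lower value means stronger loss of Her2 protein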
JNK3 blocker = inhibitors of human JNK3 kinase; purified JNK3 kinase activity, HTS; inhibition, % at 8 µM; 60,000 tested, 0.61% active; AID 746; in the data active = inhibition above about 17%
M1 ag = M1 muscarinic receptor agonism; B-score at 10 µM; 64,000 tested, 3% active; CHO-M1 cells, Fluo-4 calcium fluorescence, agonist mode; stronger effect = higher value; AID 626;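 active = fluorescence rise, raw or as B-score row- and column-corrected plate score, outside the 99.7% band of its plate's samples, either direction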
M1 ag confirm = rat M1 muscarinic agonism, confirmation; shares compounds with M1 ag; CHO-M1 cells, Fluo-4 calcium fluorescence, agonist mode; actives lie on both sides; fluorescence change (max-min) at 10 µM; 1,700 tested, 19% active;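 active = fluorescence change differs from the solvent-only DMSO control mean at a set confidence level in both duplicate runs; inconclusive = differs from solvent-only control mean in just one of two runs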;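 also: an EC20 dose of acetylcholine follows compound addition during the same imaging run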
M4 ag counter = activates rat M4 receptor in counter-screen for M1 agonists. shares compounds with M1 ag. CHO M4/Gqi5 cells, Fluo-4 calcium fluorescence, agonist mode; actives lie on both sides. fluorescence change (max-min) at 10 µM. 1,700 tested, 9% active. AID 1741;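 active = fluorescence change differing from the plate's solvent-only control wells at 99.7% confidence in both duplicates, whether higher or lower; inconclusive = differs from solvent controls in only one of two duplicates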
Each line names hits and unclear results; the compound was inactive in the other large screens (follow-up assays come after a bar, where shown). Shown are actives, neighbours in structure and some others; about 6.9% of the full set was active somewhere. Rule as the data show it, unless noted: active = inhibition above about 20% (passing the limit was not always enough); inactive = the rest.

Cc1ccc(CNC(=O)c2cc3c(=O)n4ccccc4nc3n(CC3CCCO3)c2=N)cc1 (stereo not given)	M1 ag 5.2 (no result: FXIIa mix inh, FXIa mix inh) | M1 ag confirm inactive | M4 ag counter inactive
CCC1CCCCN1C(=O)CSc1nnc(-c2c[nH]c3ccccc23)o1 (stereo not given)	none
Cc1ccnc(SCCn2c(N3CC(C)CC(C)C3)nc3c2c(=O)n(C)c(=O)n3C)n1 (stereo not given)	none
Cc1ccc2c(c1)nnn2C1CCN(CC(=O)N2c3ccccc3CC2C)CC1 (stereo not given)	none
Cc1cccn2c(=O)c3cc(C(=O)NCc4ccco4)c(=N)n(CCc4ccccc4)c3nc12	M1 antagonist -6.2, M1 ag 5.3 | M1 ag confirm inactive | M4 ag counter inactive
O=c1c2cccnc2[nH]c(=S)n1CCC1=CCCCC1	none
CCOC(=O)C1CCCN(C(=O)Cc2c(C(=O)O)[nH]c3ccccc23)C1 (stereo not given)	M1 ag 4.6 (no result: JNK3 blocker) | M1 ag confirm inactive | M4 ag counter inactive
COc1cc(-c2nnc(SCC#CCO)o2)cc(OC)c1OC	M1 ag 5.84 | M1 ag confirm inactive | M4 ag counter inactive
CCn1c(C(=O)Nc2ccsc2C(=O)OC)cc2sc(Cl)cc21	none
CCOc1ccc2nc(NC(=O)C3CCCN(S(=O)(=O)c4cccs4)C3)sc2c1 (stereo not given)	none (no result: M1 antagonist, M1 ag)
CCCCN(CCCC)C(=O)CSc1nnc(-c2cc(OC)c(OC)c(OC)c2)o1	M1 ag 4.44 | M1 ag confirm inconclusive | M4 ag counter inconclusive
COc1ccc(S(=O)(=O)N(Cc2cc3ccc(OC)cc3[nH]c2=O)CC2COCCO2)cc1 (stereo not given)	M1 ag 4.9 | M1 ag confirm inactive | M4 ag counter inconclusive
COC(=O)c1c(F)c(F)c(NCCO)c(F)c1F	none
CC(C(=O)O)C1SC(=O)NC1=O (stereo not given)	none (no result: JNK3 blocker)
CCn1c(COc2ccccc2C)nnc1SCC(=O)CC(=O)Nc1ccccc1	M1 antagonist 2.7, M1 ag 3.26 | M1 ag confirm inconclusive | M4 ag counter inactive
Cc1c(C(=O)NCC2COc3ccccc3O2)oc2ccc(S(=O)(=O)N3CCOCC3)cc12 (stereo not given)	M1 antagonist -2.4, M1 ag 16 (no result: JNK3 blocker) | M1 ag confirm inactive | M4 ag counter inconclusive
CC1CCN(c2nc(-c3ccco3)c3c(c2C#N)CC(C)(C)OC3)CC1	M1 ag 4.51 | M1 ag confirm inactive | M4 ag counter inactive
COc1ccc(N2CCN(C(=O)CSc3nnnn3-c3ccc4c(c3)OCCO4)CC2)cc1	M1 ag -3 | M1 ag confirm inactive | M4 ag counter inconclusive
Cc1cc(C)c(S(=O)(=O)N2CCN(C)CC2)c(C)c1	none
Nc1c(C(=O)NCC2CCCO2)c2nc3ccccc3nc2n1-c1ccccc1 (stereo not given)	M1 ag 11.4 | M1 ag confirm inconclusive | M4 ag counter inactive
O=C(OCc1nc2ccccc2s1)C1CCN(C2=NS(=O)(=O)c3ccccc32)CC1	M1 ag 4.6 | M1 ag confirm inconclusive | M4 ag counter inactive
CCc1c(C)nc(/N=C(/NC(=O)c2ccccc2)Nc2ccccc2OC)[nH]c1=O	none
CCOC(=O)c1cnc(SC2CCc3ccccc3C2=O)nc1N (stereo not given)	none
COc1ccc(C(=O)c2c[nH]c3ccccc23)cc1	none (no result: JNK3 blocker)
O=C(NC1CCCCC1)n1c(=O)oc2ccc(Cl)cc21	none
Cc1cc(NC(=O)CCC(=O)N(c2ccccc2)C2(C(=O)NC3CCCCC3)CCCC2)no1	none
CC(=O)c1ccc(N2C(=O)C3C(C2=O)C(C(=O)c2ccc(Cl)cc2)N2CCCC32)cc1 (stereo not given)	M1 ag 29 | M1 ag confirm 334 | M4 ag counter 470
CC(C)c1nnc(SCC(=O)NCc2ccco2)n1C	none
O=C(CSc1ncnc2c1nnn2-c1ccc(F)cc1)NCC1CCCO1 (stereo not given)	none
Cc1ccc(S(=O)(=O)c2cc3c(=O)n4cccc(C)c4nc3n(Cc3ccco3)c2=N)cc1C	none
Cc1cccc(N2C(=O)c3cccc4c(N(C)CCO)ccc(c34)C2=O)c1	M1 antagonist -14, M1 ag 351 | M1 ag confirm 1544 | M4 ag counter 1425
N#C/C(C(N)=O)=c1/ccc2c(c1)N1C3=C(CCCC3)CC3CCCCC31N=2 (stereo not given)	HER2 expr 66K -29.2, M1 ag 5.2 | M1 ag confirm inactive | M4 ag counter inactive
Oc1ccc(CNc2ccc(F)cc2)c2cccnc12	M1 ag 21.9 | M1 ag confirm inactive | M4 ag counter inconclusive
CC1(C)Cc2nc3sc4c(N(CCO)CCO)ncnc4c3cc2CO1	M1 ag 2.8 (no result: FXIIa mix inh, FXIa mix inh) | M1 ag confirm inconclusive | M4 ag counter inactive
CCN(CC(=O)Nc1c(C(=O)OC)[nH]c2ccc(C)cc12)c1ccc2c(c1)OCO2	none
c1ccc(-n2c(-c3ccncc3)nnc2-c2ccco2)cc1	none
Cc1[nH]nc2c1C(c1cccc(O)c1)C1=C(CC(C)(C)CC1=O)N2 (stereo not given)	none
CN(C=O)CP(=O)(O)CCN1CCCC1=O	none
CCOC(=O)c1cc2c(=O)n3cccc(C)c3nc2n(CCCOC)c1=NC(=O)c1cccnc1	M1 ag 2.44 (no result: JNK3 blocker) | M1 ag confirm inactive | M4 ag counter inactive
O=C(O)[C@@H](c1ccccc1)N1Cc2ccccc2C1=O	M1 ag 3 | M1 ag confirm inconclusive | M4 ag counter inactive
Cc1ccc(C)n1-c1ccc(C(=O)NCC2CCCO2)cc1 (stereo not given)	none
Cc1cccc(NC(=O)Cn2cnc3ccc(S(=O)(=O)N4CCC(C)CC4)cc3c2=O)n1	none (no result: M1 antagonist, M1 ag)
O=C(c1ccccc1C(=O)N1CCN(c2ccccc2)CC1)N1CCN(c2ccccc2)CC1	M1 ag 3.7 | M1 ag confirm inactive | M4 ag counter inactive
COC(=O)CNc1c(-c2ccccn2)nc2ccc(Br)cn12	M1 ag 5.07 (no result: JNK3 blocker) | M1 ag confirm inactive | M4 ag counter inactive
CCn1c(=O)cc(SCC(=O)N2CCN(c3ccccc3OC)CC2)c2ccccc21	M1 ag 4.54 | M1 ag confirm inconclusive | M4 ag counter inactive
CCCCn1c(=NC(=O)c2cccnc2)c(C(=O)OCC)cc2c(=O)n3ccccc3nc21	M1 ag 8.84 (no result: JNK3 blocker) | M1 ag confirm -33.5 | M4 ag counter inconclusive
CCCCOc1ccc(S(=O)(=O)Nc2cccnc2)cc1	M1 ag 4.9 | M1 ag confirm inactive | M4 ag counter inconclusive
CCN(CC)CC#CC(C)OCOCC#CCOC (stereo not given)	M1 ag -4.1 | M1 ag confirm inconclusive | M4 ag counter inactive
C=CCn1c(=O)/c(=C\c2ccsc2)s/c1=C(/C#N)C(=O)NCCN1CCOCC1	none

Bioassay records (PubChem)
